The values that follow come from PubChem BioAssay.

Each structure is given as a SMILES string. Active and inactive are the calls of the source. Unless noted, how the calls were made is not given here.

A short description of test [1]: compound effects on lung adenocarcinoma cell viability – A549, calcein-AM fluorescence, 48 h, basal, profiling panel (AID 1162). Further: test concentration not given here. To be noted: higher = more signal.
Test [2] in a line: compound effects on differentiated 3T3-L1 adipocyte viability – cell-based, 3T3-L1 adipocytes, calcein-AM fluorescence, 48 h, basal, profiling panel (AID 1163). Further: test concentration not given here. The note with it: 3T3-L1 adipocytes viability, higher = more signal.
Test [3] in a line: compound effects on hepatocellular carcinoma cell viability – HepG2, calcein-AM fluorescence, 48 h, basal, profiling panel (AID 1164). Further: test concentration not given here. To be noted: higher = more signal.
A short description of test [4]: compound effects on multiple myeloma cell viability – MM1S, calcein-AM fluorescence, 48 h, basal, profiling panel (AID 1165).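 Further: viability of MM1S multiple myeloma cells under basal unstimulated conditions; test concentration not given here.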 To be noted: higher = more signal.
Test [5] can be described thus: calcein-AM signal in unstimulated myeloma cells – cell-based, calcein-AM fluorescence, 48 h, PK04 Diversity Set, profiling panel (AID 1166).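 Further: cells grown under basal conditions without added stimulus; test concentration not given here.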 To be noted: RPMI8226 myeloma viability, higher = more signal.
Test [6] can be described thus: JC-1 mitochondrial signal, unstimulated HepG2 cells – cell-based, JC-1 fluorescence, 24 h, 100 nL compound, profiling panel (AID 1167). Further: test concentration not given here. To be noted: HepG2 mitochondrial potential, higher = more signal.
Test [7] is described as follows: JC-1 mitochondrial signal, unstimulated adipocytes – cell-based, JC-1 fluorescence, 3T3-L1 adipocytes, 24 h, 100 nL compound, profiling panel (AID 1168). Further: test concentration not given here. The note with it: JC-1 mitochondrial fluorescence, higher = more signal, called active from +8 up or from −8 down.
A short description of test [8]: JC-1 mitochondrial signal, unstimulated myeloma cells – cell-based, JC-1 fluorescence, RPMI8226, 24 h, 100 nL compound, profiling panel (AID 1169). Further: test concentration not given here. The note with it: JC-1 mitochondrial potential fluorescence, higher = more signal.
Test [9] can be described thus: JC-1 mitochondrial signal, unstimulated MM1S myeloma – cell-based, JC-1 fluorescence, 24 h, 100 nL compound, profiling panel (AID 1170). Further: test concentration not given here. To be noted: MM1S mitochondrial potential, higher = more signal.
Test [10] is described as follows: resazurin metabolic signal in A549 cells – cell-based, resazurin fluorescence, 24 h, PK04 Diversity Set, profiling panel (AID 1171). Further: test concentration not given here. To be noted: A549 viability, higher = more signal, called active from +8 up or from −8 down. Background: Alamar Blue is a resazurin reagent that responds to reducing activity.
Test [11] in a line: resazurin metabolic signal in HepG2 cells – cell-based, resazurin fluorescence, 24 h, PK04 Diversity Set, profiling panel (AID 1172). Further: test concentration not given here. The note with it: HepG2 viability, higher = more signal.
The nature of test [12]: budding yeast growth changes without added modifier – OD600, strain BY4716, 24 h, basal condition, primary screen (AID 1173). The note with it: S. cerevisiae BY4716 growth, OD600, 24 h; higher = more signal, called active from +8 up or from −8 down.
A short description of test [13]: viability profiling in MM1S myeloma cells – cell-based, resazurin fluorescence, basal, 24 h, PK04 Diversity Set, profiling panel (AID 1174). Further: test concentration not given here. To be noted: higher = more signal, called active from +8 up or from −8 down.
The target in test [14] is Dihydroorotate dehydrogenase (quinone), mitochondrial (Plasmodium falciparum (isolate 3D7)) (UniProt Q08210). Description: inhibition of P. falciparum DHODH – biochemical, C-terminal His tag, absorbance 600 nm, primary screen (AID 1175).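 Further: recombinant parasite enzyme with a five histidine tag at its C terminus; test concentration not given here.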 The note with it: PfDHODH enzyme, DCIP absorbance 600 nm; higher = more signal, called active from +8 up or from −8 down.
A short description of test [15]: inhibition of PAO1 biofilm formation – strain PAO1, LB-PBS medium, absorbance 600 nm, primary screen (AID 1176). Further: test concentration not given here. To be noted: P. aeruginosa PAO1 growth/biofilm, A600, 12 h; higher = more signal.
A short description of test [16]: growth modulation of vineyard yeast isolate – strain RM11-1a, OD600, basal, 24 h, primary screen (AID 1177).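 Further: cultures grown under basal conditions with no added stressor; test concentration not given here.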 The note with it: S. cerevisiae RM11-1a growth, OD600, 24 h; higher = more signal, called active from +8 up or from −8 down.
A short description of test [17]: growth of efflux-deficient E. coli DRC39 – strain DRC39, OD650, 24 h, E. coli filamentation inducers, primary screen (AID 1178).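 Further: growth measured as culture turbidity by optical density at 650 nm; test concentration not given here.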 The note with it: E. coli DRC39 acrAB, higher = more signal, called active from +8 up or from −8 down.
A short description of test [18]: growth of efflux-deficient E. coli DRC39 – strain DRC39, OD650, 48 h, E. coli filamentation inducers, primary screen (AID 1179).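 Further: screen aims at cell division blockers that make cells filament.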 To be noted: E. coli DRC39 delta-acrAB growth, higher = more signal, called active from +8 up or from −8 down.
The nature of test [19]: viability profiling in RPMI8226 myeloma cells – cell-based, resazurin fluorescence, basal, 24 h, PK04 Diversity Set, profiling panel (AID 1180).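 Further: RPMI8826 multiple myeloma cell line at 5000 cells per well; test concentration not given here.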 The note with it: higher = more signal.
Test [20] has as its target E3 ubiquitin-protein ligase XIAP (Homo sapiens) (UniProt P98170). Description: small molecules binding XIAP protein – biophysical, small-molecule microarray, fluorescence 635 nm, primary screen (AID 1181).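 Further: score merges 667 nm emission and signal to noise over triplicate slides.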 To be noted: higher = more signal.

Sequence of Dihydroorotate dehydrogenase (quinone), mitochondrial (Plasmodium falciparum (isolate 3D7)) (Q08210 whole entry, looked up): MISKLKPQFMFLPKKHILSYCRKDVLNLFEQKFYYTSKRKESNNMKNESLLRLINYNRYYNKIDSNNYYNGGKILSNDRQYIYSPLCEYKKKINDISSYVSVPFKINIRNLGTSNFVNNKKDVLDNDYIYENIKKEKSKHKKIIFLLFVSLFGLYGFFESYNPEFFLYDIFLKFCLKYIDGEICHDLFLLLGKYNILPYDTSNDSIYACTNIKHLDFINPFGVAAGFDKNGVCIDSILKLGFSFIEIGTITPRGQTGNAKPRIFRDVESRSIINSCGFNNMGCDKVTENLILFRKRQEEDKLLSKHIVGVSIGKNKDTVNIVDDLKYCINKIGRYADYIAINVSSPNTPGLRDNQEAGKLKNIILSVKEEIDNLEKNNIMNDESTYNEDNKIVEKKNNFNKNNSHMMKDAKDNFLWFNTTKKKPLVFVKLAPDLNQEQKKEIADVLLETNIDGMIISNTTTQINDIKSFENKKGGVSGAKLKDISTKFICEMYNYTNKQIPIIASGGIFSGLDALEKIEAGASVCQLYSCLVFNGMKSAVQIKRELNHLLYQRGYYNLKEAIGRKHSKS
Sequence of E3 ubiquitin-protein ligase XIAP (Homo sapiens) (P98170 whole entry, looked up): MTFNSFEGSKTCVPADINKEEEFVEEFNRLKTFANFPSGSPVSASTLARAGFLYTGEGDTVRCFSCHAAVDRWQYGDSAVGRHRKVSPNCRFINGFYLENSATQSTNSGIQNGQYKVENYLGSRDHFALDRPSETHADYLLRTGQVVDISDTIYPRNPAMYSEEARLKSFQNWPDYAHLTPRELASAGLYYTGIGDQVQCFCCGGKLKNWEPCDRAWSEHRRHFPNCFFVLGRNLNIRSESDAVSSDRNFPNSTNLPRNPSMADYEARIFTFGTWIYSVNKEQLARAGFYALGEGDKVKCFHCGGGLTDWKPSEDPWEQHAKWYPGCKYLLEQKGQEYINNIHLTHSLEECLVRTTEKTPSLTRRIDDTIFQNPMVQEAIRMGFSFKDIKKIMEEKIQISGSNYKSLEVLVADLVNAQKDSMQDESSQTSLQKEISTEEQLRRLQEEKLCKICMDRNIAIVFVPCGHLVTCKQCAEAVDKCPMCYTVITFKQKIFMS

As to `Cc1ccc(S[C@]2(C(=O)NCCCN(C)C)CC(=O)N(Cc3ccccc3)[C@@H]2c2ccc(CO)cc2I)cc1`, the z-score in [1] was 1.03; in test [2] it was 0.927; in test [3], 0.914; in [4], -3.64; in test [5] it was -2.38; in test [6], 1.65. Further, the z-score in [7] was -0.645 (inactive); in [8] it was -0.643; in [9], -0.822; in test [10], 0.0027 (inactive); in test [11], -0.896; in test [12], -4.78 (inactive). The z-score in test [13] is -2.94 (inactive); in [15], -0.369 (inactive); in [16] it was -1.03 (inactive); in [17], -0.361 (inactive); in test [18], -0.554 (inactive); in [19], -2.15. Further, the composite z-score in test [14] is -1.38 (inactive); in test [20] it was -0.0848.

As to `C[N+](C)(C)CCCCNC(=O)[C@H]1C[C@H]2C(=O)NCC(=O)N2[C@H]1c1cccc(OCCO)c1`, the z-score is -0.471 in test [1]; -0.387 in test [2]; -0.347 in test [3]; -0.0358 in [4]; 0.311 in test [5]; -1.13 in test [6]. In addition, the z-score was -0.373 (inactive) in test [7]; -0.074 in test [8]; -0.314 in test [9]; -0.0078 (inactive) in [10]; 0.052 in test [11]; 0.167 (inactive) in [12]. For the same molecule, the z-score was -0.935 (inactive) in test [13]; 1 (inactive) in [15]; 0.105 (inactive) in test [16]; -0.158 (inactive) in test [17]; -0.271 (inactive) in [18]; -1.15 in test [19]. In addition, the composite z-score in test [14] is -29.2 (active); in test [20] it was 0.133.

Regarding `COC(=O)[C@H]1[C@@H]2COc3ccccc3[C@H]2N[C@H]1C(=O)OC`, the z-score is 0.0306 in test [1]; 0.0308 in test [2]; 0.648 in [3]; -1.29 in [4]; -0.347 in test [5]; 0.321 in test [6]. For the same molecule, the z-score is -0.819 (inactive) in [7]; 0.195 in test [8]; -0.975 in test [9]; -0.124 (inactive) in test [10]; 0.0968 in test [11]; -1.81 (inactive) in test [12]. The z-score in test [13] was -0.586 (inactive); in test [15], -0.508 (inactive); in test [16], -0.398 (inactive); in [17] it was 0.226 (inactive); in test [18], 0.398 (inactive); in test [19], -0.139. Also, the composite z-score in test [14] is -16.2 (active); in [20], 0.0432.

In the case of `O=C1C2C=CC(C(O)C#Cc3ccccc3)N(Nc3ccccc3)C2C(=O)N1c1ccccc1` (stereo not given), the z-score in test [1] was -0.284; in [2], -1.26; in test [3] it was -0.374; in test [4], 0.0195; in test [5], -0.619; in test [6] it was -1.53. In addition, the z-score in test [7] was -0.869 (inactive); in test [8], -0.449; in [9], -0.41; in [10], 0.0504 (inactive); in [11], 0.198; in [12], -3.55 (inactive). The z-score was -0.279 (inactive) in test [13]; 0.875 (inactive) in test [15]; 0.143 (inactive) in [16]; -0.169 (inactive) in test [17]; -0.143 (inactive) in [18]; 0.0581 in test [19]. For the same molecule, the composite z-score in test [14] was -0.766 (inactive); in test [20] it was -0.189.

`O=C/C=C/c1ccccc1Cl`: the z-score in [1] was 1.23; in test [2] it was 0.556; in test [3], 1.03; in test [4] it was -0.882; in [5] it was 0.895; in test [6], 1.74. Besides, the z-score in [7] was 0.603 (inactive); in test [8] it was 0.562; in test [9] it was 1.09; in [10], 0.807 (inactive); in [11] it was 0.965; in [12], -7.23 (inactive). In addition, the z-score in test [13] is 0.413 (inactive); in [15] it was -0.227 (inactive); in test [16], -1.17 (inactive); in test [17], 0.834 (inactive); in test [18] it was 0.496 (inactive); in [19], 2.16. Also, the composite z-score in [14] was -0.516 (inactive); in test [20] it was -0.0393.

In the case of `COC(=O)C(CC#Cc1ccc2c(c1)[C@]1(C(=O)N2)[C@H](C(=O)N2CCCCCCC2)[C@H]2C(=O)O[C@H](c3ccccc3)[C@H](c3ccccc3)N2[C@@H]1c1ccc(O)cc1)C(=O)OC`, the z-score was 0.654 in [1]; 1.27 in [2]; 0.294 in test [3]; -1.25 in [4]; -0.248 in test [5]; -0.21 in test [6]. Besides, the z-score is -0.0509 (inactive) in [7]; 0.145 in test [8]; -1.15 in test [9]; -0.429 (inactive) in [10]; 0.436 in test [11]; -0.636 (inactive) in test [12]. Also, the z-score is 0.636 (inactive) in test [13]; 0.473 (inactive) in test [15]; -0.016 (inactive) in test [16]; -0.177 (inactive) in test [17]; -0.312 (inactive) in test [18]; 0.402 in [19]. In addition, the values for the composite z-score in test [14] and in [20] were -0.665 (inactive) and 0.0512, respectively.

With `CCCC=C(CCC)[C@@H](NS(=O)(=O)c1cccc(C(F)(F)F)c1)c1ccc(C(=O)OC)cc1`, the z-score is -0.336 in test [1]; -0.0748 in test [2]; -1.07 in test [3]; -0.008 in [4]; -0.341 in test [5]; -1.25 in test [6]. Also, the z-score in [7] was -0.413 (inactive); in [8], 0.0542; in test [9], -1.04; in [10], 0.206 (inactive); in [11], 1.18; in test [12], 0.661 (inactive). Moreover, the z-score in test [13] is 0.179 (inactive); in test [15] it was -0.94 (inactive); in test [16], -0.279 (inactive); in [17], -0.0305 (inactive); in [18], -0.0262 (inactive); in test [19] it was -0.16. The composite z-score in [14] is -0.237 (inactive); in test [20], 0.0506.

Turning to `C#CCCCON=C1C[C@@H](O)[C@@H](O)[C@@H]2[C@@H]3C(=O)N(Cc4ccc5c(c4)OCO5)C(=O)[C@@H]3CC[C@@H]12`, the z-score in test [1] was 0.347; in test [2], -1.2; in test [3], -0.61; in [4], 1.03; in [5] it was 0.351; in test [6], 0.722. In addition, the z-score in test [7] is 1.44 (inactive); in test [8], 0.412; in test [9], -1.46; in test [10] it was 0.414 (inactive); in test [11] it was 0.606; in [12], 0.532 (inactive). The z-score is 0.241 (inactive) in test [13]; -0.993 (inactive) in [15]; 0.577 (inactive) in test [16]; 0.571 (inactive) in test [17]; 0.186 (inactive) in test [18]; 1.42 in test [19]. Moreover, the composite z-score is 0.175 (inactive) in test [14] and 0.0785 in [20].

With `Cc1ccc(N2C(=O)c3ccccc3[C@](C)(C(=O)NCC(C)C)[C@@H]2c2ccc(CO)cc2)nc1`, the z-score in test [1] was -0.535; in test [2] it was -0.672; in test [3] it was -0.712; in test [4], -0.359; in test [5], 0.256; in [6] it was -0.481. Moreover, the z-score is -0.74 (inactive) in test [7]; -0.0498 in test [8]; -0.634 in test [9]; 0.606 (inactive) in test [10]; 0.1 in test [11]; 0.726 (inactive) in test [12]. In addition, the z-score in [13] was -0.558 (inactive); in test [15], 0.14 (inactive); in test [16], 1.42 (inactive); in test [17] it was 0.401 (inactive); in test [18], -0.247 (inactive); in [19], -0.481. The composite z-score was 1.08 (inactive) in test [14] and -0.0095 in [20].
